Measured values published in PubChem BioAssay (Tox21).
Calls of active or inactive are those of the source. Calls follow the shape of the dose curve; as a rule, active = well fitted curve in the direction sought with a large enough effect in the repeat runs; inconclusive = weak or mixed curves; inactive = flat fitted curve, though single readings scatter.

experiment: qHTS assay to test for compound auto fluorescence at 535 nm (green) in HepG2 cells (AID 720675); details: green autofluorescence 485/535 nm, 1 h; series mostly up to 91.3 µM
Source text: National Center for Advancing Translational Sciences [NCATS]
NIH Chemical Genomics Center [NCGC]
U.S. Environmental Protection Agency [EPA]
National Institutes of Environmental Health Sciences [NIEHS]
National Toxicology Program [NTP]
U.S. Food and Drug Administration [FDA]
Compound auto fluorescence often interferes with screening of the compound library against various biological targets and signaling pathways. Some of these compounds may have fluorophoric properties. Such properties may interfere with the assay outputs resulting in false positives and/or negatives. To decrease such complications and ensure the compound activities are relevant in terms of biological response, the Tox21 10K compound library was screened for auto fluorescence.
From the fluorophores used as reporter signals in our screening assays, the auto fluorescence equivalencies of compounds against three fluorophores have been evaluated: Triamterene, Fluorescein and Rose Bengal sodium for blue, green and red fluorescence, respectively. The fluorescence intensities were measured using Excitation/Emission wavelengths at 405/460nm, 485/535nm and 540/590nm for blue, green and red labels, respectively. This assay includes the green fluorescence data.
Tox21 Assay Protocol Summary:
2,000 HepG2 cells in 5 uL of culture medium (MEM containing 10% FBS) per well were dispensed into black wall/clear bottom 1536-well plates using a Multidrop Combi Dispenser (ThermoFisher Scientific, Waltham, MA). The assay plates were incubated overnight at 37 C to allow cell attachment to the well bottom, followed by the transfer of 23 nL compound or DMSO vehicle by a pintool work station (Kalypsys , San Diego, CA). After the assay plates were incubated for 1 hr at 37 C and 5% CO2, fluorescence intensities in the assay plates were measured by an Envision (PerkinElmer, Shelton, CT) plate reader using three labels for measuring blue, green and red fluorescence at […] 460, 535 and 590 nm respectively.

SMILES | outcome
CCN(CC)N=O | inactive
CCOc1cc(C=O)ccc1O | inactive
Cc1ccc(N)c(N)c1 | inactive
CCc1cccc(CC)c1N(COC)C(=O)CCl | inactive
Brc1ccc(Oc2cc(Br)c(Br)cc2Br)c(Br)c1 | inactive
N#CC(Br)Br | inactive
COc1ccc(C(CN(C)C)C2(O)CCCCC2)cc1 (stereo not given) | inactive
CCCCOCCOP(=O)(OCCOCCCC)OCCOCCCC | inactive
O=C(O)C(F)(F)C(F)(F)C(F)(F)C(F)(F)C(F)(F)C(F)(F)C(F)(F)F | inactive
CCCCCCCCCCCOC(=O)c1ccccc1C(=O)OCCCCCCCCCCC | inactive
Oc1cc(Cl)ccc1Oc1ccc(Cl)cc1Cl | inactive
CC(C)(OOC(C)(C)c1ccccc1)c1ccccc1 | inactive
Nn1cnnc1 | inactive
CCOC(=S)S | inactive
CCCCC(CC)COC(=O)c1ccc(C(=O)OCC(CC)CCCC)c(C(=O)OCC(CC)CCCC)c1 (stereo not given) | inactive
CCN(CC)C(=O)SCc1ccc(Cl)cc1 | inactive
CC(O)CCO (stereo not given) | inactive
N#Cc1cc(Br)c(O)c(Br)c1 | inactive
O=C(NC(=O)c1c(F)cccc1F)Nc1ccc(Cl)cc1 | inactive
CCOCN(C(=O)CCl)c1c(C)cccc1CC | inactive

SMILES | outcome
Cc1ccc(OP(=O)(Oc2ccc(C)cc2)Oc2ccc(C)cc2)cc1 | inactive
Clc1nc(Cl)nc(Cl)n1 | inactive
CCN(CC)C(=O)/C(Cl)=C(\C)OP(=O)(OC)OC | inactive
NC(=S)Nc1ccccc1 | inactive
CCN(N=O)C(N)=O | inactive
C#CCOS(=O)OC1CCCCC1Oc1ccc(C(C)(C)C)cc1 (stereo not given) | inactive
COP(=S)(OC)Oc1cc(Cl)c(Cl)cc1Cl | inactive
CNC(=O)N(C)c1nnc(C(C)(C)C)s1 | inactive
c1ccc(-c2cccc(-c3ccccc3)c2)cc1 | inactive
Oc1cc(Cl)c(Cl)cc1Cl | inactive
C1=Cc2cccc3cccc1c23 | inactive
CCCCCCCCC(=O)NCc1ccc(O)c(OC)c1 | inactive
Oc1ccc(-c2ccccc2)cc1 | inactive
Nc1ccc(-c2ccc(N)c(N)c2)cc1N | inactive
CCOP(=S)(OCC)O/N=C(\C#N)c1ccccc1 | inactive
O=[N+]([O-])c1c(Cl)c(Cl)c(Cl)c(Cl)c1Cl | inactive
C=C(C)C(=O)OCC1CO1 (stereo not given) | inactive
O=C(Nc1ccc(Br)cc1)c1cc(Br)cc(Br)c1O | inactive
O=C(CCl)c1ccccc1 | inactive
COC(=O)c1sccc1S(=O)(=O)NC(=O)Nc1nc(C)nc(OC)n1 | inactive
